Screening results as filed in PubChem.
Casp6 inh = human caspase-6 inhibitors, primary screen, biochemical, VEID-R110 fluorescence, single point, set 2; P55212; purified caspase-6, Z-VEID-R110 cleavage fluorescence; inhibition, % at 12.5 µM; actives 0.53% (n = 350,000); AID 686996, 2013;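 active means mean inhibition across replicates at least about 35%, with every replicate also reaching that limit, limit read from the data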
Target sequence (P55212 24-179 limits assumed): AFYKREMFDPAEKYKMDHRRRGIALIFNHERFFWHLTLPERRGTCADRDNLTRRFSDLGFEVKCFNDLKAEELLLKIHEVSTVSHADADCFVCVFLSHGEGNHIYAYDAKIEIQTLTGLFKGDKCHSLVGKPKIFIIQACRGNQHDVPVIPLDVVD
Target sequence (P55212 194-293 limits assumed): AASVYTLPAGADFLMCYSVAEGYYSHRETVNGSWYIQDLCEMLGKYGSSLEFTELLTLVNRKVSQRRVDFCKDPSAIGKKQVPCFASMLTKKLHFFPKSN
MLL AF4-AF9 inh = inhibitors of AF4 peptide binding to AF9, primary screen, biochemical, AlphaScreen, biotin-AF4 peptide, FLAG-AF9, single point | Protein AF-9 (Homo sapiens), P42568 | inhibition, % at 10 µM | actives 0.47% (n = 350,000) | AID 651704, 2012;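 active means every replicate reaching a set inhibition limit, whatever the replicate mean, cut at about 25% in these data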
NSD2 inh = NSD2 histone methyltransferase inhibitors, primary screen, biochemical, AlphaScreen, single concentration, set 2 | inhibition, % at 12.5 µM | AID 743445, 2014 | NSD2 peptide methylation, 120 min | actives 0.54% (n = 310,000) | Histone-lysine N-methyltransferase NSD2 (Homo sapiens), O96028; in the data active means inhibition above about 50%
rRNA inh HTS = reduced GFP signal of wild-type E. coli, primary screen, bacterial rRNA inhibitor project, GFP/RFP fluorescence, OD600, single point; E. coli WT GFP vs humanized-ribosome RFP mutants, 24 h; hits give low values; DMSO median 0, no signal -100; GFP signal change (wild-type ribosome), % (test concentration not listed); actives 1.6% (n = 350,000);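 active means significant combined selectivity score with lowered wild-type GFP, culture density cut under 30%, mutant RFP and density less affected; inactive means any of these conditions unmet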
RAD52 anneal inh = RAD52 DNA annealing inhibitors, primary screen, biochemical, FRET, single point, set 2; inhibition, % at 18.7 µM; recombinant RAD52 DNA annealing, FRET fluorescence; DNA repair protein RAD52 homolog (Homo sapiens), P43351; actives 0.46% (n = 360,000);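 active means every replicate showing at least 50% inhibition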
Target sequence (P43351 whole entry, looked up): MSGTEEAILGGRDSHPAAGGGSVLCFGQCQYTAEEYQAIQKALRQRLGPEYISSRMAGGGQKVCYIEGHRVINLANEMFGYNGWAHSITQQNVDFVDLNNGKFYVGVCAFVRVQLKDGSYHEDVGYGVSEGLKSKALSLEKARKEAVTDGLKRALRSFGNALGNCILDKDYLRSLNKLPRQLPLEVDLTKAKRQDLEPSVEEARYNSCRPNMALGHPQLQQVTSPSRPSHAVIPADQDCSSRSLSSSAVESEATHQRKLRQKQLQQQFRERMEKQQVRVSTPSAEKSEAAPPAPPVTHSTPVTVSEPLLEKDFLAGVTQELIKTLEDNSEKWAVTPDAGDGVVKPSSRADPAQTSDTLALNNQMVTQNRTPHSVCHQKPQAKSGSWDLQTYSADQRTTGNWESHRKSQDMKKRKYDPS
Of the large screens only hits and unclear results are named; the others gave an inactive call. In the library only some 2.5% were active in any assay of this set; here they are far more common.

COc1cccc(Nc2nc(N)c([N+](=O)[O-])c(NCc3ccccc3)n2)c1	rRNA inh HTS -34 (no result: MLL AF4-AF9 inh)
COc1ccc(NC(=O)N2CCC3(CC2)CN(CC2CC2)[C@H](CO)c2c3c3ccc(OC)cc3n2C)cc1	none (no result: Casp6 inh, NSD2 inh, RAD52 anneal inh)
Cc1onc(-c2c(F)cccc2Cl)c1C(=O)Nc1ccccc1N1CCOCC1	rRNA inh HTS -28 (no result: MLL AF4-AF9 inh)
NC(=S)Nc1cccc2cccnc12	none (no result: MLL AF4-AF9 inh)
Cc1ccc(S(=O)(=O)N(C)C)cc1NS(=O)(=O)c1ccc(Cl)s1	rRNA inh HTS -45
Nc1nonc1C(=Nc1ccccc1)NO	none (no result: Casp6 inh, MLL AF4-AF9 inh, rRNA inh HTS, RAD52 anneal inh)
Cc1ccc(C)c(NC(=O)CN(C)C(=O)c2ccccc2OCc2c(C)noc2C)c1	none
COCC(=O)N1C[C@H](C)[C@@H](OC)CN(C)C(=O)c2ccc(NC(=O)Nc3ccccc3)cc2OC[C@H]1C	none (no result: NSD2 inh)
Cc1ccc(S(=O)(=O)N2CCCCC2)cc1C(=O)Nc1ccc(S(=O)(=O)Nc2ncccn2)cc1	Casp6 inh 51 (no result: NSD2 inh)
CN(C(=O)CSc1nc2c(c(=O)[nH]1)CCCC2)C1CCCCC1	rRNA inh HTS -15
COc1cccc(NC(=O)N2C[C@@H](O)COC[C@@H]3O[C@H](CC(=O)NCCCN4CCOCC4)CC[C@H]32)c1	none (no result: NSD2 inh)
CC(=O)Nc1ccc(S(=O)(=O)NC2=C(N3CCN(Cc4ccccc4)CC3)C(=O)c3ccccc3C2=O)cc1	MLL AF4-AF9 inh 41
COc1ccc(OCCn2cc(/C=N/NC(=O)c3ccncc3)c3ccccc32)cc1	MLL AF4-AF9 inh inconclusive, rRNA inh HTS -20
Cc1nn(-c2ccccc2)c2ncc(C(=O)c3cc(Cl)ccc3O)cc12	none (no result: Casp6 inh, MLL AF4-AF9 inh, rRNA inh HTS, RAD52 anneal inh)
Cc1ccc(S(=O)(=O)N(C)C[C@H]2OCCCC[C@@H](C)Oc3ccc(NC(=O)CCCN(C)C)cc3C(=O)N([C@@H](C)CO)C[C@@H]2C)cc1	RAD52 anneal inh 50 (no result: NSD2 inh)
Cc1ccc(Cn2nnnc2CN2CCC(O)(c3ccc(F)cc3)CC2)cc1	rRNA inh HTS -27
Cc1cc(C(=O)Nc2cccc3c2O[C@H](CN(C)S(=O)(=O)c2ccc(Cl)cc2)[C@@H](C)CN([C@@H](C)CO)C3=O)n(C)n1	none (no result: NSD2 inh)
COc1ccc(NC(=O)Nc2ccc3c(c2)CC(=O)N([C@@H](C)CO)C[C@@H](C)[C@H](CN(C)Cc2ccc(-c4ccccc4)cc2)O3)cc1	RAD52 anneal inh 57.5 (no result: NSD2 inh)
CN1C(=O)c2cc(NC(=O)Nc3ccccc3F)ccc2OC[C@H]2O[C@@H](CC(=O)NCCc3ccncc3)CC[C@@H]21	none (no result: Casp6 inh, NSD2 inh, RAD52 anneal inh)
CC(NC(=O)Cc1ccccc1)c1ccccc1 (centres undefined)	none
O=S(=O)(NCCSc1ccc(Cl)cc1)c1ccc2c(c1)OCCO2	none (no result: Casp6 inh, MLL AF4-AF9 inh, rRNA inh HTS, RAD52 anneal inh)
O=C(Nc1ccc(Nc2ccccc2)cc1)c1ccc(Cl)cc1[N+](=O)[O-]	rRNA inh HTS -27 (no result: MLL AF4-AF9 inh)
c1cc(-c2ccc(C3[C@H]4CNC[C@@H]3N4CC3CCCC3)cc2)ccn1 (some centres undefined)	MLL AF4-AF9 inh 42 (no result: NSD2 inh)
O=C(Nc1ccc(C(F)(F)F)cc1)N[C@H]1CC[C@@H](CCn2cc(C3(O)CCCC3)nn2)O[C@@H]1CO	none (no result: NSD2 inh)
CC1=NOC(=O)/C1=C\c1ccc(-c2cccc(Cl)c2)o1	none (no result: Casp6 inh, MLL AF4-AF9 inh, rRNA inh HTS, RAD52 anneal inh)
CC(/C=N/Nc1nc2ccccc2[nH]1)=C\c1ccccc1	Casp6 inh 35.9
Cc1cccc2c1NC(=O)C2=Nc1ccc(Cl)cc1	rRNA inh HTS -19
COc1cccc(CN(C)C(=O)c2ccc(OCC(=O)Nc3cccc(C(F)(F)F)c3)c(OC)c2)c1	none
COCC(=O)Nc1ccc2c(c1)C(=O)N(C)[C@H]1CC[C@H](CC(=O)NCc3cccc(F)c3)O[C@H]1CO2	none (no result: Casp6 inh, MLL AF4-AF9 inh, NSD2 inh, RAD52 anneal inh)
COc1ccccc1C#Cc1ccc2c(c1)O[C@@H](CN(C)C)[C@@H](C)CN([C@@H](C)CO)S2(=O)=O	Casp6 inh 48 (no result: NSD2 inh)
O=C(NCCCn1ccnc1)C1CC(c2ccccc2Cl)=NO1 (centres undefined)	MLL AF4-AF9 inh 28
O=C(O)c1cccc(CN2C(=O)S/C(=C/c3ccccc3[N+](=O)[O-])C2=O)c1	rRNA inh HTS -22 (no result: MLL AF4-AF9 inh)
CN(c1ccccc1)S(=O)(=O)c1ccccc1Br	rRNA inh HTS -38.4 (no result: NSD2 inh)
CO[C@H]1CN(C)C(=O)c2cc(NC(C)=O)ccc2OC[C@H](C)N(C(=O)c2ccncc2)C[C@H]1C	none (no result: NSD2 inh)
O=C(C[n+]1cccc(CNC(=O)c2ccc(OC(F)F)cc2)c1)Nc1ccc(F)cc1	rRNA inh HTS -18.6
Cc1ccc(SCc2[nH]nc3c2C(c2ccc(C)o2)C(C#N)=C(N)O3)cc1 (centres undefined)	rRNA inh HTS -37
C(=C\c1ccccc1)/C=N/N1CCN(Cc2ccccc2)CC1	MLL AF4-AF9 inh 44.0, rRNA inh HTS -25.1
Cn1c(=O)c2c(nc(CN3CCC(C(N)=O)CC3)n2Cc2c(Cl)cccc2Cl)n(C)c1=O	none (no result: Casp6 inh, MLL AF4-AF9 inh, rRNA inh HTS, RAD52 anneal inh)
C[C@@H]1CCCCO[C@H](CN(C)C(=O)Nc2ccc3c(c2)OCO3)[C@H](C)CN([C@H](C)CO)C(=O)c2cc(NC(=O)Nc3ccc(F)cc3)ccc2O1	none (no result: NSD2 inh)
C/C=C/c1ccc([C@H]2[C@@H](CO)N3CCCCN(S(=O)(=O)c4ccc(OC)cc4)C[C@H]23)cc1	RAD52 anneal inh 60 (no result: NSD2 inh)
Cc1csc(=O)n1CC(=O)OCC(=O)NCc1ccccc1	none
CN(C)c1ccc(/C=C/c2ccc3c4ccccc4ccc3[n+]2-c2ccccc2)cc1	Casp6 inh 38.5, MLL AF4-AF9 inh 94.5 (no result: NSD2 inh)
Cn1cnnc1SCC(=O)Nc1ccc2nc(SCc3ccccc3F)sc2c1	rRNA inh HTS -23
S=C(NN=Cc1ccccn1)N(Cc1ccccn1)Cc1ccccn1	none
O=C1Cc2cc(S(=O)(=O)N3CCNCC3)ccc2N1	RAD52 anneal inh 77
COc1ccc(C#Cc2ccc([C@H]3[C@@H](CO)N4CCCCN(C)C[C@H]34)cc2)cc1	RAD52 anneal inh 79.9 (no result: NSD2 inh)
C[C@@H]1CN([C@@H](C)CO)S(=O)(=O)c2ccc(C#CC3CC3)cc2O[C@H]1CN(C)C(=O)Nc1cc(F)ccc1F	none (no result: Casp6 inh, MLL AF4-AF9 inh, NSD2 inh, RAD52 anneal inh)
CNC[C@@H]1Oc2c(cccc2N(C)C)C(=O)N(C)C[C@@H]1C	none (no result: Casp6 inh, MLL AF4-AF9 inh, NSD2 inh, RAD52 anneal inh)
COc1ccc2c3c(n(C)c2c1)[C@@H](CO)N(C(=O)NC(C)C)CC31CN(C(=O)NC(C)C)C1	none (no result: NSD2 inh)
O=C(Cc1ccncc1)NCC[C@H]1CC[C@@H](NC(=O)Nc2cccc(F)c2)[C@@H](CO)O1	none (no result: NSD2 inh)
COc1ccc2c3c([nH]c2c1)[C@@H](CO)N(C(=O)c1ccncc1)CC31CCN(Cc2cccnc2)CC1	none (no result: NSD2 inh)
CO[C@@H]1CN(C)C(=O)c2cc(NC(=O)c3ccccc3)ccc2OC[C@H](C)N(C(=O)C2CC2)C[C@H]1C	none (no result: NSD2 inh)
Cc1ccc(NC(=O)NCCN2CCCCC2)cc1	none
CCOC(=O)c1c(C)oc2c1cc(NS(=O)(=O)c1ccc(C(=O)O)cc1)c1ccccc12	Casp6 inh 62
